Screening data from PubChem BioAssay.
Sampled rows, rich in hits. Any-hit rate of the full collection: about 21%.
NS1 inh = inhibitors of influenza NS1 protein function; Potency, µM (doses to about 46.1 µM), inactives show at the highest dose activity, positive = more growth; AID 2326; hit rate 0.4% among 270,000; calls by dose curve; also: potency is read from the fitted curve at half-maximal effect; actives are rising curves; nearly all actives have a fitted effect of over 50% in size
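S. cerevisiae expressing influenza A NS1, grown in glucose, washed, then diluted 1:100 into pH 6.0 -URA galactose medium with 23 nl compound. Growth recovery read as OD600; NS1-free strain serves as control.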
Pf growth 96h = inhibits malaria parasite growth, 96 h. P. falciparum luciferase reporter growth, 96 h. Potency, µM (series often up to 28.7 µM), without a hit: at the highest dose activity change, negative = inhibition, actives largely listed as inhibitors. hit rate 6.9% among 320,000; also: potency is read from the fitted curve at half-maximal effect; % is scaled to controls: 0 for no effect and ±100 for the full control effect
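Plates of compound plus infected erythrocytes (2% hematocrit, 0.05% parasitemia final) incubate 96 hours, 37 C, 5% CO2. Detection reagent added; reduced luminescence from the parasites' luciferase reporter flags inhibition.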
Pf growth 48h = inhibits P. falciparum growth in the first generation, 48 h; hit rate 5.9% among 310,000; AID 504832; Potency, µM (series often up to 28.7 µM), inactives show top-dose activity change, negative = inhibition, actives largely listed as inhibitors; P. falciparum luciferase growth in erythrocytes, 48 h; also: potency is read from the fitted curve at half-maximal effect; % is scaled to controls: 0 for no effect and ±100 for the full control effect
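Erythrocytes infected with P. falciparum carrying an integrated firefly luciferase reporter (2% hematocrit, 0.1% parasitemia final) were exposed to compounds in RPMI 1640 with 0.5% Albumax at 37 C, 5% CO2. Growth inhibition was scored as reduced luminescence.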
Shiga toxin inh = inhibitors of Shiga toxin in Vero cells; Vero cells, Shiga toxin protein synthesis inhibition reporter; inhibition, % at 38.7 µM; hit rate 9.2% among 290,000; AID 2315; in the data active = inhibition mostly above about 28%, no sharp cut-off; inactive = mostly below about 43%; also: 0% is about no effect
CHX counter = affects cycloheximide protein synthesis inhibition readout, counter-screen | cell reporter, cycloheximide protein synthesis inhibition counterscreen | max response, % | hit rate 12% among 300,000 | AID 2314; in the data active = max response mostly above about 13%, no sharp cut-off; inactive = mostly below about 14%; also: read at 38.3 µM for the half of the compounds with a filed dose; 0% is about no effect
An asterisk follows results filed as active; ? = inconclusive; . = no result given; + = active, no number; [ ] = another dose, or the depositor's remark. Unless noted, calls follow the shape of the dose curve; as a rule, active = well fitted inhibition curve with a large enough effect; inconclusive = small, poorly fitted or top-dose-only effect, or another doubt; inactive = no such curve, though single readings can be large or run the other way.

SMILES	NS1 inh	Pf growth 96h	Pf growth 48h	Shiga toxin inh	CHX counter
CCCCC/C(C=O)=C/c1ccccc1	.	0%	-2%	.	.
Cc1cccc(NS(=O)(=O)c2ccc(NC(=O)N3CCCCC3)cc2)c1	7%	-18%	-17%	6	-2
Nc1ccc2cc(Br)ccc2c1	.	?	-13%	18	2
COc1ccc(S(=O)(=O)N(C)c2ccc(OC(=O)C(C)Oc3ccc(F)cc3)cc2)cc1 (configuration not stated)	.	22%	9%	.	.
COc1ccc(NCC(O)Cn2cnc3c2c(=O)n(C)c(=O)n3C)cc1 (configuration not stated)	10%	4%	22%	27	-1
O=C(C1=C[C@@H](C2CCCCC2)C[C@@H](OCCCCO)O1)N1CCN(Cc2ccc3c(c2)OCO3)CC1	-9%	6.6µM*	?	-5	-2
Cc1cccc(CS(=O)(=O)Cc2ccc(C(=O)NCc3cccnc3)o2)c1	0%	1.9µM*	-2%	10	1
O=C(Nc1c(C(=O)Nc2cccc(F)c2)oc2ccccc12)c1ccc2c(c1)OCO2	-9%	?	57%	30	12
COc1ccc(-c2cc3ccc(OCC(C)=O)cc3oc2=O)cc1OC	1%	75%	114%	27*	25*
COc1ccc(Nc2nc(C)cc(C)c2C#N)cc1	8%	.	37%	-4	-1
COc1cccc(CN=c2c([N+](=O)[O-])nn(-c3ccccc3C)n2O)c1	.	?	-28%	33	2
O=C(NC(=O)N1CCN(c2ccccc2)CC1)c1ccc(Cl)cc1	3%	149%	196%	+	42*
O=C(NC1=NCCS1)c1ccccc1Cl	-25%	3%	6%	15	8.2*
C/C(=N\NC(=O)c1ccn[nH]1)c1cn(C)nc1C	1%	137%	126%	117*	44*
Cc1c(Cl)c(=O)oc2cc(OP(=O)(OCCCl)OCCCl)ccc12	.	?	13µM*	.	.
COc1ccccc1-c1nc2cc3ccccc3cc2nc1-c1ccccc1OC	4%	12µM*	?	-4	0
c1ccc2c(CNCCN3CCOCC3)cccc2c1	7%	1%[5.75 µM]	2%	-14	-3
COc1ccccc1CC(=O)NNS(=O)(=O)c1ccc([N+](=O)[O-])cc1	4%	64%	33%	-12	1
CCc1nnc(NS(=O)(=O)c2ccc(N/C=C\C(=O)c3ccc(F)cc3)cc2)s1	7%	-24%	-14%	66*	47*
CCc1nc2ccc(C(=O)Nc3ccc4c(c3)OCO4)cc2nc1CC	.	?	37%	35	27*
COc1ccc(-c2csc3c2[N+]2=CCC=C2C3=O)cc1	-15%	.	.	.	.
Cc1cccc(C(=O)n2c(=S)nc3ccccn32)c1	-91%	240%	.	83*	29*
COc1ccccc1CNC(=O)C(=O)NCCC1CCCCN1S(=O)(=O)c1cccs1 (configuration not stated)	.	12µM*	?	.	.
CC(=O)NC1=C(NC2CCS(=O)(=O)C2)C(=O)c2ccccc2C1=O (configuration not stated)	-37%	?	10µM*	-32	7
Fc1ccc(CSc2nnc(Cc3sc(-c4ccccc4)nc3-c3ccccc3)o2)cc1	4%	12µM*	.	-16	2
SMILES	NS1 inh	Pf growth 96h	Pf growth 48h	Shiga toxin inh	CHX counter
COc1ccc(OCC(=O)Nc2ccc3c(c2)nc(CCn2ccccc2=O)n3C)cc1	-7%	5.2µM*	?	14	5
CCOc1ccc(NC(=O)CCNc2c(N3CCCC3)c(=O)c2=O)cc1	2%	54%	2%	15	0
COc1ccc(-n2ccc(=O)c(C(=O)O)n2)c(OC)c1	-6%	20%	39%	-13	-1
N#Cc1ccsc1NC(=O)COC(=O)c1ccc(NC(N)=O)cc1	3%	6%	116%	92*	41*
CC(NS(=O)(=O)/C=C/c1ccccc1)C(=O)NCCc1ccc(S(N)(=O)=O)cc1 (configuration not stated)	0%	?	?	12	-3
Cc1nn(-c2ccc(N3CCOCC3)nn2)c(C)c1CCC(=O)Nc1ccc(F)cc1	2%	?	-5%	10	21*
CN(c1ccccc1)S(=O)(=O)c1cccc(NC(=O)c2ccc3ncsc3c2)c1	1%	10µM*	?	-6	-1
COCCn1c(C)cc(C(=O)CSc2nnnn2C2CCCC2)c1C	.	39%	10%	.	.
COc1ccc(/C(C)=N/NC(=O)OC(C)(C)C)cc1[N+](=O)[O-]	-7%	?	-21%	79*	22*
c1ccc(Sc2cccc3ccccc23)c(CNC2=NCCN2)c1	-59%	0.93µM*	1.2µM*	-4	-3
Cc1cccn2cc(CCNS(=O)(=O)c3cccc([N+](=O)[O-])c3)nc12	1%	21%	?	-7	-2
Cc1cc(C)n(C(=O)c2c([N+](=O)[O-])c(C)nn2C)n1	-4%	-7%	15%	-3	1
CCOc1cccc(NC(=O)/C(C#N)=C/c2cccnc2)c1	-6%	-3%	-11%	9	-3
Cc1cc(N2CCN(C)CC2)nc2ccccc12	-1%	13%	.	4	-1
Cc1ccc(C(=O)COC(=O)C2C3C=CC(C3)C2C(=O)OCC(=O)c2ccc(C)c(C)c2)cc1C (configuration not stated)	8%	1.2µM*	?	-20	1
O=S(=O)(c1cc(O)ccc1O)c1cccc2c(S(=O)(=O)c3cc(O)ccc3O)cccc12	.	13µM*	10µM*	.	.
O=C(Nc1ccc2c(c1)OCCO2)c1cccc(Br)c1	-86%	-1%	217%	43*	38*
Cc1cccc(N=c2c([N+](=O)[O-])nn(-c3ccc(Cl)cc3)n2O)c1	-4%	-19%	?	35	20*
CC[C@H](C)[C@H](NC(=O)[C@H](Cc1ccc(O)cc1)NC(=O)[C@@H](NC(=O)[C@H](CCCNC(=N)N)NC(=O)[C@@H](N)CC(=O)O)C(C)C)C(=O)N[C@@H](Cc1cnc[nH]1)C(=O)N1CCC[C@H]1C(=O)N[C@@H](Cc1ccccc1)C(=O)N[C@@H](Cc1cnc[nH]1)C(=O)N[C@@H](CC(C)C)C(=O)N[C@@H](CC(C)C)C(=O)N[C@H](C(=O)N[C@@H](Cc1ccc(O)cc1)C(=O)N[C@@H](CO)C(=O)O)C(C)C	.	.	.	2	-5
Cc1[nH]nc(NNC(=O)c2ccccc2)c1[N+](=O)[O-]	2%	27%	20%	22	-1
O=C(Nc1ccc2c(c1)OCCO2)c1ccc(Br)cc1	3%	17%	20%	48	33*
CC(=O)Nc1ccc(SCc2c(C)noc2C)cc1	-2%	47%	30%	-5	-3
Cc1ccc(C2(c3ccccc3)NC(=O)N(CC(=O)NC3CCS(=O)(=O)C3)C2=O)cc1C (configuration not stated)	.	-29%	-12%	.	.
Clc1ccc(-n2ncc3c(NCc4ccccn4)ncnc32)cc1	6%	?	-27%	-22	-2
O=C(O)C1CCN(C(=O)CSc2nc3ccccc3s2)CC1	.	-11%	29%	-11	-11
